# From PubChem BioAssay AID1745853 (National Center for Advancing Translational Sciences (NCATS), 2022)
# The campaign covered roughly 25,000 compounds. About 970 (3.9%) were called active. Another 8% or so got no clear call; they are omitted. No rule for the calls is given here. This excerpt belongs to a sample that is enriched for actives.
# Tests used:
# Experiment in all cases: Primary Screen for Target Class Profiling of Small Molecule Inhibitors of Methyltransferases
# [1] = target: Catechol O-methyltransferase (Homo sapiens) (UniProt P21964); settings: purified enzyme, MTase-Glo SAH luminescence; activity change, negative = inhibition: at 40 µM, stronger effect = lower value; outcome: 40 uM
# Sequence of Catechol O-methyltransferase (Homo sapiens) (P21964 whole entry, looked up): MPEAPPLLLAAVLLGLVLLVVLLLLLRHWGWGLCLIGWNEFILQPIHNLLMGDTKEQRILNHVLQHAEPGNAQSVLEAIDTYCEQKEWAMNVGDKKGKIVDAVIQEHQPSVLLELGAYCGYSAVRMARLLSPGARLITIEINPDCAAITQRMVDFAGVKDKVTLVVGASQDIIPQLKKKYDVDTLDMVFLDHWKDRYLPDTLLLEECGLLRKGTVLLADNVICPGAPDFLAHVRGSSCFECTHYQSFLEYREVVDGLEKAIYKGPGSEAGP
# Source text: (§1) PI: Matthew D. Hall Ph.D. and Quinlin M. Hanson Ph.D.
# (§2) National Center for Advancing Translational Sciences (NCATS)
# (§3) National Institute of Health (NIH), Rockville, MD
# (§4) Target class profiling (TCP) is a chemical biology approach amenable to investigating understudied biological targets. TCP is achieved by developing a generalizable assay platform and applying it to screen a curated set of compound libraries against representative members of a target class. Small molecule methyltransferases (SMMTase) are a subclass of methyltransferase that act on metabolites to modulate signaling pathways, metabolize xenobiotics, or balance the available methyl pool. We screened four curated libraries totaling 27,574 unique compounds against the SMMTases nicotinamide N-methyltransferase (NNMT), phenylethanolamine N-methyltransferase (PNMT), histamine N-methyltransferase (HNMT), glycine N-methyltransferase (GNMT), catechol O-methyltransferase (COMT), and guanidinoacetate N-methyltransferase (GAMT). The data generated by this TCP can be leveraged for informed tool molecule development. For example, in the associated publication we identified a chemotype of HNMT-selective inhibitors. Additionally, we identified a putative SMMTase-selective inhibitor with potential as a tool molecule for studying broader methyltransferase biology.
# (§5) High-through put screening assays were developed at the National Center for Advancing Translational Science (NCATS) for the enzymes NNMT, PNMT, HNMT, GNMT, COMT, and GAMT. Enzymatic activity was measured as a function of SAM cofactor conversion using the MTase Glo kit (Promega) for all enzymes. All assays were performed in 1536-well format with substrates and SAM concentrations at KM values. Enzyme concentration and assay timing were optimized for 10-20% SAM conversion. Initial screening of 27,574 compounds was done as single-point assays using the highest compound concentration (40 uM). […] These compounds were replated in 11-point dose response and assayed against NNMT, PNMT, HNMT, GNMT, COMT, GAMT, and a counter-assay. The IC50 and efficacy (maximal response) values were determined for each dose-response curve. These values are also accounted for in the area under the curve (AUC) values.
# (§6) PROTOCOL TABLE (as described by Inglese J, Shamu CE and Guy RK. 2007)
# (§7) SEQUENCE No. (e.g., 1, 2, 3, etc.); […] (e.g., Cells, Incubation, Reagent, etc.); VALUE; DESCRIPTION.
# (§8) 1; Reagent; 2 uL; SMMTase Enzyme (2x) in reaction buffer, columns 1- 48.
# (§9) 2; Reagent; 1 uL; SAM (4x) in reaction buffer, columns 1-48.
# (§10) 3; Controls; 23 nL; DMSO in column 4; sinefungin in DMSO (0 uM - 40 uM) in 7-point 1:2 dilution series (n = 2) in column 2.
# (§11) 4; Compounds; 23 nL; Columns 5-48.
# (§12) 5; Reagent; 1 uL; Substrate (4x) in reaction buffer, columns 2-48.
# (§13) 6; Time; 20-30 min; Incubation.
# (§14) 7; Reagent; 1 uL; MTase-Glo reagent (5X), columns 1-48.
# (§15) 8; Time; 30 min; Incubation.
# (§16) 9; Reagent; 5 uL; MTase-Glo Detection reagent, columns 1-48.
# (§17) 10; Time; 30 min; Incubation, luminescence evolution.
# (§18) 11; Detection; Luminescence; ViewLux uHTS Microplate Imager (PerkinElmer).
# (§19) NOTES (numbers refer to Sequence numbers above)
# (§20) 1, 2, 5. White Medium Binding Greiner 1536-well plates (Cat #789175-F, Greiner Bio-One, Monroe, NC); Reaction buffer: 50 mM Tris, pH 8.0, 3 mM MgCl2, 1 mM EDTA, 50 mM NaCl, 1 mM DTT, and 0.1 mg/mL BSA. Evaporation was prevented by covering assay plates with metal lids containing holes to allow gas diffusion.
# (§21) 1. Six SMMTase were profiled: HNMT, GNMT, PNMT, COMT, NNMT, GAMT
# (§22) 5. The corresponding substrate was used for each enzyme: HNMT - 5.3 uM Histamine; GNMT - >500 uM Glycine; PNMT - 16.2 uM Norephinephrine; COMT - 13.7 uM Norephinephrine; NNMT - 3.8 uM Nicotinamide; GAMT - 2.5 uM Guanidinoacetate.6, 8, 10. Room temperature
# (§23) 6. Final reaction conditions: 10 nM COMT, 5 uM SAM, 15 uM norepinephrine, 50 mM Tris, pH 8.0, 3 mM MgCl2, 1 mM EDTA, 50 mM NaCl, 1 mM DTT, and 0.1 mg/mL BSA; refer to tables 2 and S1 for specific timing.
# 8. […]
# [2] = target: Glycine N-methyltransferase (Homo sapiens) (UniProt Q14749); settings: purified enzyme, MTase-Glo SAH luminescence; measured here: GNMT inhibition; at 40 µM; stronger effect = lower value
# Sequence of Glycine N-methyltransferase (Homo sapiens) (Q14749 whole entry, looked up): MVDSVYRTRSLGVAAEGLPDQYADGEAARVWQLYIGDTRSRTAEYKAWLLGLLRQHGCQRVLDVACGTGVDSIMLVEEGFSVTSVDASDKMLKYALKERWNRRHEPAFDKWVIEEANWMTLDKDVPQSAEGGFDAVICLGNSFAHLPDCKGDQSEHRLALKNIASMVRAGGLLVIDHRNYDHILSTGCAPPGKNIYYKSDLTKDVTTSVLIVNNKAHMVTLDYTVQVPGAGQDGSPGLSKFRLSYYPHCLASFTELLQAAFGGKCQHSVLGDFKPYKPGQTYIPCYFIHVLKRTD
# Source text: as §1, §2, §3, §4, §5, §6, §7, §8, §9, §10, §11, §12, §13, §14, §15, §16, §17, §18, §19, §20, §21, §22, §23
# 8. […]
# [3] = target: Guanidinoacetate N-methyltransferase (Homo sapiens) (UniProt Q14353); settings: purified enzyme, MTase-Glo SAH luminescence; measured here: GAMT inhibition; at 40 µM; stronger effect = lower value
# Source text: as §1, §2, §3, §4, §5, §6, §7, §8, §9, §10, §11, §12, §13, §14, §15, §16, §17, §18, §19, §20, §21, §22, §23
# 8. […]
# [4] = target: Histamine N-methyltransferase (Homo sapiens) (UniProt P50135); settings: purified enzyme, MTase-Glo SAH luminescence; measured here: HNMT inhibition; at 40 µM; stronger effect = lower value
# Sequence of Histamine N-methyltransferase (Homo sapiens) (P50135 whole entry, looked up): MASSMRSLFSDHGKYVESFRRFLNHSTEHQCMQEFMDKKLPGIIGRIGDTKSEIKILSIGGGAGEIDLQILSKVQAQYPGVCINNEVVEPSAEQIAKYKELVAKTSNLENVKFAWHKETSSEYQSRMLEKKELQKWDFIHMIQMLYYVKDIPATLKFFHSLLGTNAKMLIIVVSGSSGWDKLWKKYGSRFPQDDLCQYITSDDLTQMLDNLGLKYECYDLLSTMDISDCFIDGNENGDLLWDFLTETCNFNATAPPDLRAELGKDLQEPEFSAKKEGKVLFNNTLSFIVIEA
# Source text: as §1, §2, §3, §4, §5, §6, §7, §8, §9, §10, §11, §12, §13, §14, §15, §16, §17, §18, §19, §20, §21, §22, §23
# 8. […]
# [5] = target: Nicotinamide N-methyltransferase (Homo sapiens) (UniProt P40261); settings: purified enzyme, MTase-Glo SAH luminescence; measured here: NNMT inhibition; at 40 µM; stronger effect = lower value
# Sequence of Nicotinamide N-methyltransferase (Homo sapiens) (P40261 whole entry, looked up): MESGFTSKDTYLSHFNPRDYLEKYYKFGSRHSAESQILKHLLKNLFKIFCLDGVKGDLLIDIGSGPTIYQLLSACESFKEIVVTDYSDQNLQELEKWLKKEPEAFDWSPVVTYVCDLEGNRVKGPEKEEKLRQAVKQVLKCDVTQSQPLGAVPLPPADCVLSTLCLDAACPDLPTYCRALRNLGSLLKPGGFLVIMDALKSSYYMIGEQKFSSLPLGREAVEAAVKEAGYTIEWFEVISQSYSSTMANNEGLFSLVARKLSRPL
# Source text: as §1, §2, §3, §4, §5, §6, §7, §8, §9, §10, §11, §12, §13, §14, §15, §16, §17, §18, §19, §20, §21, §22, §23
# 8. […]
# [6] = target: Phenylethanolamine N-methyltransferase (Homo sapiens) (UniProt P11086); settings: purified enzyme, MTase-Glo SAH luminescence; measured here: PNMT inhibition; at 40 µM; stronger effect = lower value
# Sequence of Phenylethanolamine N-methyltransferase (Homo sapiens) (P11086 whole entry, looked up): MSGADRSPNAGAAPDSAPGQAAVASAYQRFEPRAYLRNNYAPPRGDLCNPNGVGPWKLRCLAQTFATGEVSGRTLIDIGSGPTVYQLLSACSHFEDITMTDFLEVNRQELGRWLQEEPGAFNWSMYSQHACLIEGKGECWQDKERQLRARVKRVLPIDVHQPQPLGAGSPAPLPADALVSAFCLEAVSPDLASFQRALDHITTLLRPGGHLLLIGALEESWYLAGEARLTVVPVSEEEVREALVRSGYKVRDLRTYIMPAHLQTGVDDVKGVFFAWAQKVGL
# Source text: as §1, §2, §3, §4, §5, §6, §7, §8, §9, §10, §11, §12, §13, §14, §15, §16, §17, §18, §19, §20, §21, §22, §23
# 8. […]
# % is scaled to controls: 0 for no effect and ±100 for the full control effect.
SMILES,"activity change, negative = inhibition [1]","activity change, negative = inhibition [2] [%]","activity change, negative = inhibition [3] [%]","activity change, negative = inhibition [4] [%]","activity change, negative = inhibition [5] [%]","activity change, negative = inhibition [6] [%]"
Cc1ccc(N2C(=O)c3cc4sccc4n3CC2(C)C(=O)NC2CCCCC2C)cc1 (centres undefined),-3.6% (inactive),-2.03,1.51,-1.92,-1.16,-6.83
COc1ccc(S(=O)(=O)N2CCCCC2c2n[nH]c(C)n2)cc1 (centres undefined),12.4% (inactive),15.6,2.87,11.2,10.1,11.2
CC(C)CCNC(=O)c1ccc2c(=O)nc3c(-c4ccc(Cl)cc4)n[nH]n3c2c1,-1.51% (inactive),-1.88,4.17,-4.65,0.687,-0.404
CCCN1C(=O)c2cc3sccc3n2CC1(C)C(=O)NC1CCC(C)CC1 (centres undefined),0.545% (inactive),0.536,4.2,-0.49,0.936,-2.48
Clc1cc(NCc2ccccn2)n2nccc2n1,-4.71% (inactive),-11.1,-2.25,-0.734,-13.1,6.59
CN(CCCNC(=O)CCCc1nnc2n3nc(-c4ccccc4)nc3c3ccccc3n12)Cc1ccccc1,-4.54% (active),-16.6,1.44,-57.9,0.458,-4.78
Cn1nccc1C(=O)NC1CCCN(c2cc(N3CCCC3)ncn2)C1 (centres undefined),-8.51% (inactive),-8.51,-10.5,-21.6,-17.7,-11.9
COCC(=O)Nc1ncncc1-c1noc([C@@H]2CCCN2Cc2cc(OC)c(OC)c(OC)c2)n1,-16.9% (inactive),-9.35,-8.08,-8.93,-16.4,-12.8
O=S(=O)(c1ccc2[nH]c3c(c2c1)CCCC3)N1CCN(Cc2ccccc2)CC1,4.94% (inactive),5.6,0,5.93,5.54,4.34
COc1ccc(-c2nc3ccncc3[nH]2)cc1,-149% (active),-99.2,-103,-91.6,-110,-145
Cc1ccc(NC(=O)Cn2nc3n(C(C)C)c(=O)c4ccc(C(=O)NC(C)C)cc4n3c2=O)c(Cl)c1,7.09% (inactive),7.08,2.19,7.8,1.15,7.43
COc1ccccc1NC(=O)CSc1nnc2[nH]c(=O)c(C(C)(C)C)nn12,9.13% (inactive),7.62,0,5.75,-0.804,-8.39
O=C(O)CC1CCC(c2ccc(-c3ccc(Nc4ccc(C(F)(F)F)nc4)cn3)cc2)CC1 (centres undefined),17.9% (active),-52.1,-12.8,1.31,-35.3,-4.28
COc1ccc(C2Cn3nnc(-c4noc(C5CCC5)n4)c3CO2)cc1 (centres undefined),-14.4% (inactive),-9.87,-9.12,-7.42,-17.1,-12.5
